FAS-TE inh – FAS thioesterase domain inhibitors, primary screen, biochemical, fluorescence intensity, uHTS; recombinant FAS-TE, OMFH fluorogenic substrate, fluorescence endpoint; Fatty acid synthase (Homo sapiens), P49327; 0.67% of 360,000 active; AID 602261, 2012; inhibition, % at 15 µM;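 active means compounds whose normalised, plate-corrected inhibition of enzyme fluorescence in the single-dose primary screen is 50% or more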;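 further: 0% = DMSO with enzyme and 100% = substrate without enzyme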
CRFR2-BP antag – antagonists of CRF-BP/CRF-R2 complex, primary screen, cell-based, HEK293, calcium dye fluorescence, uHTS; CRF-induced calcium fluorescence; 0.59% of 350,000 active; inhibition, % at 11.8 µM;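 active means inhibition of the ligand-induced calcium signal above about 50% at the single tested concentration, limit read from the data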
NadD inh – inhibitors of S. aureus NadD, primary screen, biochemical, colorimetric, uHTS; Nicotinate-nucleotide adenylyltransferase NadD (Staphylococcus aureus N315); purified NadD enzyme, colorimetric absorbance read-out; inhibition, % at 20 µM; 0.78% of 360,000 active; AID 602399, 2012; in the data active means inhibition above about 26%
NRP1-CendR mod – modulators of CendR peptide binding to NRP-1, primary screen, biochemical, fluorescence polarization, uHTS. Neuropilin-1 (Homo sapiens), O14786. 0.85% of 360,000 active. AID 602438, 2012. FAM-RPARPAR peptide binding to NRP-1. inhibition, % at 25 µM;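 active means inhibition or corrected inhibition above about 18%, plus a signal ratio from 0.5 to 1.5, limit read from the data, passing the limit was not always enough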
Myeloid diff 2 – induction of myeloid progenitor differentiation, primary screen, cell-based, flow cytometry, MLPCN library | ER-HoxA9 myeloid progenitors, lysozyme-GFP differentiation | calls only at 10 µM | 1% of 360,000 active | AID 624256, 2012;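 active means normalized GFP-positive differentiation at or above the plate's own cutoff, the solvent-only control mean plus 3 SD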;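 further: cells exposed to compound for four days before flow analysis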
An asterisk follows results filed as active; i = inactive; ? = inconclusive; . = no result shown; + = active, no number. Sampled rows, rich in hits. Any-hit rate of the full collection: about 3.6%.

SMILES	FAS-TE inh	CRFR2-BP antag	NadD inh	NRP1-CendR mod	Myeloid diff 2
CCNc1nc(NCC)n2c(SCc3ccc(F)cc3)nnc2n1	-4.6	51.0*	1.4	5.7	i
O=C(Cc1ccc(Br)cc1)N1CCN(c2ccc(F)cc2)CC1	2.0	-8.9	-6.1	22.8*	i
CC(C)(C)c1cccc(C2(O)C(=O)c3ccccc3C2=O)c1O	2.3	-1.2	-0.9	2.3	i
CC(Sc1nnnn1-c1ccccc1)C(=O)Nc1ccccc1-c1ccccc1 (stereo not drawn)	13.3	54.5*	-6.3	-4.6	i
CCOC(=O)c1c(-c2ccccc2)oc2ccc(OCC(O)CNCCN(C)C)cc12 (stereo not drawn)	-3.3	-1.1	-7.9	-12.0	.
N#CC1=C2N=C(N)c3ccccc3N2C2=C(C(=O)CCC2)C1c1ccccc1F (stereo not drawn)	-2.4	-12.5	1.2	12.7	i
N=C1/C(=C\c2ccc(OC(=O)c3ccccc3Cl)cc2)C(=O)N=C2SC(N3CCOCC3)=NN12	5.6	-2.3	47.7*	-56.0	i
Cc1ccc(OC(=O)CN2C(=O)c3ccccc3C2=O)cc1C	3.7	4.3	-7.4	3.7	i
COc1ccc(C2CCCN2C(=O)Nc2ccc(C)c(C)c2)cc1OC (stereo not drawn)	-1.6	80.4*	0.0	-10.2	i
CC(=O)NC1=NN(C(C)=O)C(C)(c2ccccn2)S1 (stereo not drawn)	-3.9	52.1*	-2.0	10.9	i
Cc1noc(C)c1CSc1nc2sc(C)c(C)c2c(=O)n1-c1ccccc1	8.5	29.0	6.3	-3.1	i
CN(C)c1ccc(/C=C2\SC(=S)N(Nc3ncc(C(F)(F)F)cc3Cl)C2=O)cc1	-140.6	-146.7	19.2	133.7	+
CC(C)(C)OC(=O)C[C@@H]1C/C=C\C[C@H](CC(=O)N[C@H](CO)Cc2ccccc2)C(=O)N[C@H](C(C)(C)C)COC1=O	-8.5	11.8	1.3	2.6	i
CCS(=O)(=O)N1N=C(c2cccc(NS(C)(=O)=O)c2)CC1c1ccc(C)cc1 (stereo not drawn)	-30.7	-1.6	14.7	133.6	+
COc1ccccc1-c1cc(NC=O)c2ncc(-c3cccc(C(F)(F)F)c3)n2c1	14.3	.	17.1	-0.8	i
O=C(/C=C/c1ccco1)OCc1nnc(-c2ccc(Cl)cc2)o1	16.1	86.7*	-0.5	-34.1	i
COc1ccccc1Nc1nc(-c2sc(NC(=O)c3ccccc3)nc2C)cs1	12.4	-0.3	29.2	-35.9	i
CC(=O)Nn1cnc2c(c1=O)C1(CCCC1)Cc1ccccc1-2	-12.9	-36.1	-4.8	2.9	i
CCCN(C)C1CN(Cc2cn(Cc3ccc(C)cc3)nn2)S(=O)(=O)C1 (stereo not drawn)	-9.7	.	2.1	0.4	i
Cc1cc2[nH]c(=O)c(=O)[nH]c2cc1S(=O)(=O)N1CCN(c2cccc(Cl)c2)CC1	11.2	0.2	22.6	-3.8	i
Cc1nc2scc(-c3ccccc3)c2c(=O)n1N	-7.1	19.0	0.2	16.4	i
CCN(CC)CCSc1nc2ccccc2n1Cc1ccccc1	-2.8	-20.4	1.9	3.5	i
CCCCc1ccc(-c2csc(/C(C#N)=C\c3ccco3)n2)cc1	20.4	-24.0	5.8	-5.1	+
CN(C(=O)COC(=O)C1CCN(S(=O)(=O)c2c(Cl)cccc2Cl)CC1)C1CCS(=O)(=O)C1 (stereo not drawn)	-4.9	9.1	2.7	7.2	i
CC1Cc2nc(SCC(=O)c3ccccc3)n(Cc3ccccc3)c(=O)c2S1 (stereo not drawn)	25.2	12.8	-5.2	1.2	+
SMILES	FAS-TE inh	CRFR2-BP antag	NadD inh	NRP1-CendR mod	Myeloid diff 2
C[C@H](NC(=O)c1[nH]cnc1C(=O)Nc1ccccc1)c1ccccc1	21.9	-9.3	-0.5	26.5*	i
CCOC(=O)N1CCC(N2CCN(S(=O)(=O)c3ccc(C)cc3)CC2)CC1	-5.8	2.5	-4.6	3.8	i
Cc1n[nH]c(C)c1S(=O)(=O)N1CCOCC1	-0.8	-7.8	-3.5	26.7*	i
Cc1csc(NC(=O)Cc2ccc(Br)cc2)n1	4.1	62.7*	-6.1	-4.5	i
COC(=O)[C@@]12C[C@@H](CC(=O)NCc3cccc(C(F)(F)F)c3)C(=O)N(Cc3ccccc3)C1=CCC(C)(C)C2	.	.	.	-8.0	i
COc1ccc(-c2noc(N3CCC(C(=O)N(C)c4ccccc4)CC3)n2)cc1	4.2	-33.4	-5.1	-2.9	i
O=C(Nc1ccc(N2CCN(C(=O)c3ccccc3)CC2)cc1)c1cccnc1	1.2	-10.5	-4.5	-4.0	i
CCC(C)[C@@H](N)C(=O)N/N=C/c1cccc2nccnc12 (stereo partly drawn)	.	-20.9	.	.	.
O=C(Nc1cccc(S(=O)(=O)N2CCOCC2)c1)C1=NN(c2ccccc2)C(=O)CC1	0.3	6.4	-8.8	26.6*	i
Oc1c(Cl)cc(Cl)cc1/C=N/Nc1ncc(Br)cn1	8.6	-8.7	24.5	38.1*	?
Cc1ccc2cc(CN(CCCN(C)C)C(=O)NCc3ccccc3)c(=O)[nH]c2c1C	-1.1	-4.5	-9.9	37.7*	i
O=C(Cc1ccccc1)NCC(=O)N1CCN(c2ccc(F)cc2)CC1	-5.5	-22.8	-4.2	25.9*	i
COc1cccc2c1OC[C@@H](CO)[C@H]2N(C)C(=O)Nc1ccccc1	-5.4	-11.4	3.2	2.0	i
COc1cc2c3nnc(-c4ccc(F)cc4)c-3cn(Cc3ccc(C)cc3)c2cc1OC	-73.1	-7.2	21.5	141.3	+
CN(C(=O)c1ccc(NC(=O)Cc2ccc(NC(=O)C3CCCN(C(=O)C4CC4)C3)cc2)cc1)C1CC1 (stereo not drawn)	-12.6	3.5	0.7	2.0	i
CC1=C(C(=O)N2CCCCCC2)CC(CC(=O)NCCCN(C)C)C(=O)N1Cc1ccccc1 (stereo not drawn)	-15.8	.	-8.1	18.4	i
O=C(O)c1ccccc1-c1ccc(/C=c2\sc3nc4cc(Br)cnc4n3c2=O)o1	-5.2	-155.8	25.6	-239.9	i
COc1cccc(CN(C)C(=O)CCNC(=O)c2ccc(Br)cc2)c1	1.5	-8.0	4.7	8.2	+
CCN(CC)S(=O)(=O)c1cccc(C(=O)Nc2cccc(C)c2)c1	6.1	-9.0	-7.9	-6.3	i
COc1cc(/C=C2\N=C(c3ccccc3)OC2=O)ccc1OC(C)=O	0.5	-7.9	2.0	-22.9	i
Cc1cc(-c2ccc(F)cc2)nc2cc(C(N)=O)nn12	-4.9	0.6	4.9	26.1*	i
CCOC(=O)C1CCN(C(=O)c2n[nH]c(=O)c3ccccc23)CC1	-13.7	91.5*	-8.6	-3.6	i
O=C(O)Cn1ccc2cc(S(=O)(=O)N3CCCCC3)ccc21	-10.9	1.4	-3.1	-17.6	i
CCOc1ccc(CCNC(=O)COC(=O)Cn2cnc3ccccc3c2=O)cc1OCC	-4.4	14.3	-2.8	1.6	+
COc1ccc(Cl)cc1C(=O)NNC(=O)COC(=O)c1cccs1	0.1	104.1*	-0.7	-9.5	i
CCOC(=O)c1nnn(-c2nonc2N)c1CN(CC)CC	-4.5	-20.0	2.8	0.3	i

Assay outcomes deposited in PubChem by several laboratories.
